# The supplement of paper PMC10681739
# Biological target: T1, ETS1 (UniProt P14921)
# T1 sequence: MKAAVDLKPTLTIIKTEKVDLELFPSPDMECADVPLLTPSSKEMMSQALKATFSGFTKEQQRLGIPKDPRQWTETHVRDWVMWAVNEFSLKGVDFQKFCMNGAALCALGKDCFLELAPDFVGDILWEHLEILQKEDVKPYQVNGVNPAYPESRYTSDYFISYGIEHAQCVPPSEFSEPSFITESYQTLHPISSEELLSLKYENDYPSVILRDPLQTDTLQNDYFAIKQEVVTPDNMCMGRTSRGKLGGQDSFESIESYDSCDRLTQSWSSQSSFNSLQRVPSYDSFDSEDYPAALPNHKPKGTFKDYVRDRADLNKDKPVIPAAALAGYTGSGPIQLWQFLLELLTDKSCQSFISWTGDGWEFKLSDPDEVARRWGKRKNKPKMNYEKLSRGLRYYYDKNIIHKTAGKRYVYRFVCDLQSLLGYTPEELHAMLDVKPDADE
# Assay: ETS1 binding intensity (PBM fluorescence) in presence of RUNX1, normalised to ETS1-only experiment (arbitrary fluorescence units); higher = stronger binding
# Settings: ETS1 concentration 1 nM; RUNX1 concentration 25 nM
# Experimental: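 Cooperative genomic-context PBM: 36-bp genomic probes with neighbouring ETS1 and RUNX1 sites, double-stranded on Agilent 4x180k arrays. Full-length recombinant human ETS1 (1 nM) was incubated alone or with RUNX1 (25 nM) and detected with anti-ETS1 antibody plus Alexa488 secondary. Value is the median fluorescence intensity over 4 replicate spots; the ETS1+RUNX1 data were normalised to the ETS1-only data using probes without RUNX1 sites. The 36-bp variable region sits on the array probe with constant linker/primer flanks that are not printed.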
row,Sequence,ETS1 binding intensity
1,ACGCCGCGCATCCGCGCTTTACGGCGGCCGCAAAAT,563
2,CGAGCTCGGTGTTCCGCTTTTTGTGGGCCGGGTGGG,478
3,GACCAATGTAAACAAGGATGTGGGTTCTCCGGCCAC,3290
4,TCAGGGGTGGGAGGAAGTGGTTAGGATCAGCCTGGG,3120
5,AGGCAAACTACAGGAAGATCCTGCCCGCAACTTGGT,2160
6,TGGCAGCGGGTGCGGAAACCACAGGCCTCCAGGCTT,1520
7,AGGGCATAAACAGGATGTGGTGTTGGATGAAACCTT,7490
8,GGAACAGGAAGCGGCAGAAATAGCAGCCACCGCGGC,1540
9,TGGATGGCAAGCAACGGAAACCGCAAACAGGGCTGT,6230
10,GGCTTCCGCCTGCCGAGCGGCCCCGGACCGCAGGCC,768
11,TCTGGATTTCCTGTGGGGCTCTCCCACAAGCAGTAC,506
12,AATATAGGAAGTGTCAGCTAGGGAACTCAACCACAA,382
13,CCGGGCGCCACTTCCGGTCCCCGTGGTCACGTGACC,16100
14,TGAATCATCCTGAGTTACCCGTTCTGTAACCGCCCC,517
15,CAGCCAGCCAGGAAGCAGGGGCTGCGGGGCTGACAG,524
16,AGTTTCTCCAGGAAGCGCTGAGGTTTTCTCAGAAGT,1160
17,TATCACGTTTCCTGCTGCTGCACCGCGACCTCAGCT,492
18,GCAGAACCAGAAACAGGATGTGGGTTCCCCTTTAAG,18900
19,TCCCCGGCAGCTTCCTCGCCCCGACCGCAGTGTTCC,798
20,CCCTGAGCACTTCCCCGTAAGGCTGCGGTGCACGGG,460

row,Sequence,ETS1 binding intensity
1,GCCTGAGCGGAAACCCGGCGCCACCACAAGATGGCA,2040
2,GCCCCGGAAGTGGCCCGGCTGTTGGCCGCAGCGGGA,3480
3,TGGCTGTGAGCTGCAGGATGTGGTCAGGAGAGGAAG,19700
4,CAGGGCACCTCCTACTTCCCCCCGCAGATAACTACC,1010
5,TAGCCGTACGGAAATGTTTGTGGTTCTCTGCATCTA,1010
6,CAGTCAGACGGAAGCCCGGCTTCTGTGGTGCCTGCC,473
7,GCAGGAAACGCTTTCTTAACACTATGTGGGTGAGGT,691
8,GATACTCTTCCTGTCATCCCATCCCCACAGCCTTAG,501
9,GGCTTGATTGAACGAGGATGTGGTTCTTGGGTGGGA,1770
10,GGTTCGCGGCTTCCGGGACATTTGTACCGCAGGGGG,2330
11,TCTGTGACTACGCGGATGTTGTGGGCGGCTACATGC,1810
12,GCTCATTTCCTGGCCGCTCCTGGGCTTCGCGGTGAG,716
13,CAGATCTGAAAGGGAAGTGGTTTCAAGAGGGTTCTT,1130
14,CCACCCTCCGTCCGGCCGCGACCGCGAGGAGGAAGA,1060
15,AGCTTGACGAAGGCTTCCTGTGGTTTGGGTTGATGT,964
16,GCTATCGAGCTTCCTGCAGCGGTGGCCACCCGAGCA,418
17,GGCAGGAAAGAGCTGATGCATTTCAACCGCAGCCTG,2430
18,ACCGGAAGGGCGGGGGCGTGGCGAGGTACCGCAGAC,2850
19,AGGAGTGAGGAAGTGAGGCTGGCCTTGTGGGTGTGG,748
20,ATCTTACCCCGGAAATGACAACAGTGCCGCAAACTG,10400
